Test systems include NCI-H23 lung; NCI-H226 lung; NCI-H322M lung; HOP-62 NSCLC; NCI-H460 lung; HOP-92 NSCLC; NCI-H522 lung; A549/ATCC NSCLC; 786-0 renal; COLO 205 colon; DU-145 prostate; K-562 leukemia; MALME-3M melanoma; MDA-MB-231 breast; RXF 393 renal; SF-268 CNS; SF-295 CNS; SF-539 CNS; UACC-257 melanoma; M14 melanoma.
Common to all, as to assay: NCI-60 one-dose screen, 48 h (100 = growth as untreated, 0 = no growth, -100 = all killed)
Common to all, as to details: 10 µM unless noted

Each structure is given as a SMILES string. Several values for one entry are separate records, joined by “and”; a condition that tells them apart may be missing. Equal entries are not always repeated. The panel holds about 83,000 compounds, 20% with a hit somewhere; the sample as a whole holds those more often.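 The test compound was applied at a single concentration to cells in 96-well plates for 48 hours, and percent growth was recorded.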 Unmarked numbers belong to inactive results. Activity calls are given as the source filed them. How the source made its calls: active means growth percent below 10; inactive means the rest.

With `NC1=CC(=O)c2cccnc2C1=O`, the growth with NCI-H23 lung is -33.1% (active); in the assay with NCI-H226 lung it was 59.2%; in the assay on NCI-H322M lung, 71.1%; with HOP-62 NSCLC, 14.6%; in the assay with NCI-H460 lung, -53.6% (active); with HOP-92 NSCLC, -31.3% (active). For the same compound, the growth in the assay on NCI-H522 lung was -57.9% (active); with A549/ATCC NSCLC, 26.6%; in the assay with 786-0 renal, 26.5%; in the assay on COLO 205 colon, 76.7%; in the assay on DU-145 prostate, -1.98% (active); in the assay with K-562 leukemia it was -48.4% (active). The growth with MALME-3M melanoma was -81.4% (active); in the assay with MDA-MB-231 breast, -13.5% (active); with RXF 393 renal, 15.8%; in the assay with SF-268 CNS it was -0.409% (active); in the assay on SF-295 CNS, 22.4%; with SF-539 CNS, -89.2% (active). Moreover, the values for the growth in the assay on UACC-257 melanoma and in the assay on M14 melanoma were -48.4% (active) and -88.6% (active), respectively.

For `O=C1/C(=C/c2ccc(-c3cccc(C(F)(F)F)c3)o2)SC(=S)N1CCc1ccc(O)cc1`, the growth with NCI-H23 lung was 85%; in the assay on NCI-H226 lung it was 101%; with NCI-H322M lung it was 90.3%; in the assay with HOP-62 NSCLC, 88.9%; in the assay on NCI-H460 lung, 72.4%; with HOP-92 NSCLC it was 63.5%. Further, the growth is 4% (active) in the assay with NCI-H522 lung; 75% in the assay on A549/ATCC NSCLC; 17.9% in the assay on 786-0 renal; -3.13% (active) in the assay with COLO 205 colon; 12.8% in the assay with DU-145 prostate; 20.6% in the assay on K-562 leukemia. The growth in the assay on MALME-3M melanoma was 71.6%; in the assay on MDA-MB-231 breast, 90.5%; in the assay on RXF 393 renal, 82.2%; in the assay on SF-268 CNS it was 56.8%; in the assay with SF-295 CNS, 96.6%; in the assay with SF-539 CNS, 76.2%. Besides, the growth with UACC-257 melanoma is 95%; in the assay on M14 melanoma, 57.5%.

Consider `O=S(=O)(Nc1ccc(F)cc1)c1ccc(-c2cnc(C3CC3)o2)cc1`, for which the growth in the assay on NCI-H23 lung was 42%; in the assay with NCI-H226 lung it was 63.9%; in the assay with NCI-H322M lung, 52.8%; with HOP-62 NSCLC, 34.7%; with NCI-H460 lung, 15.8%; in the assay on HOP-92 NSCLC, 50.5%. For the same compound, the growth in the assay on NCI-H522 lung was 0.0519% (active); in the assay with A549/ATCC NSCLC, 37.8%; in the assay on 786-0 renal, 38.5%; in the assay on COLO 205 colon, 20.2%; in the assay with DU-145 prostate it was 34%; in the assay with K-562 leukemia, 11.9%. In addition, the growth in the assay with MALME-3M melanoma was 46%; in the assay on MDA-MB-231 breast it was 49.7%; in the assay on RXF 393 renal, 25.9%; in the assay with SF-268 CNS, 45.5%; in the assay on SF-295 CNS, 30.2%; in the assay on SF-539 CNS, 19.4%. The growth in the assay on UACC-257 melanoma is 43.4%; with M14 melanoma it was 12.2%.

For the compound `Cc1cc(N2CCCCC2)nc(NCc2cc(Nc3ccnc4cc(Cl)ccc34)ccc2F)n1`, the growth with NCI-H23 lung is 22.3%; in the assay on NCI-H226 lung, 68.2%; in the assay with NCI-H322M lung, -12.7% (active); in the assay with HOP-62 NSCLC it was -49.5% (active); in the assay with NCI-H460 lung, -22.7% (active); with HOP-92 NSCLC it was -21.9% (active). The growth was -57.9% (active) with NCI-H522 lung; 2.71% (active) in the assay on A549/ATCC NSCLC; -80.1% (active) with 786-0 renal; -72.7% (active) in the assay with COLO 205 colon; -1.6% (active) in the assay with DU-145 prostate; -31.4% (active) in the assay with K-562 leukemia. Besides, the growth in the assay on MALME-3M melanoma was -75% (active); in the assay on MDA-MB-231 breast it was -73.3% (active); in the assay with RXF 393 renal, -66.2% (active); in the assay on SF-268 CNS, -17.2% (active); with SF-295 CNS, -84.5% (active); with SF-539 CNS, -77.7% (active). For the same compound, the growth in the assay on UACC-257 melanoma is -64.4% (active); in the assay on M14 melanoma, -67.8% (active).

Take `Clc1ccc(Nc2nc(Nc3ccc(Cl)cc3)nc(Nc3ccc(-c4cc(-c5cccc(Cl)c5)on4)cc3)n2)cc1`: the growth in the assay on NCI-H23 lung is 88.1%; in the assay on NCI-H226 lung, 99.9%; with NCI-H322M lung, 85.2%; in the assay on HOP-62 NSCLC it was 115%; in the assay on NCI-H460 lung it was 96.1%; in the assay on HOP-92 NSCLC, 60.4%. Further, the growth in the assay on NCI-H522 lung was 88.5%; with A549/ATCC NSCLC, 91.3%; in the assay with 786-0 renal it was 94.6%; with COLO 205 colon, 90.9%; with DU-145 prostate it was 110%; in the assay on K-562 leukemia, 85.9%. For the same compound, the growth in the assay with MALME-3M melanoma was 128%; in the assay on MDA-MB-231 breast, 81.3%; with RXF 393 renal it was 39.3%; in the assay with SF-268 CNS, 87.7%; in the assay on SF-295 CNS, 102%; with SF-539 CNS, 102%. Besides, the growth with UACC-257 melanoma is 108%; in the assay with M14 melanoma it was 94.8%.

Take `CN(C)CC1(C)Cc2ccsc2C1O` (stereo not given): the growth in the assay on NCI-H23 lung is 106% and 109%; with NCI-H226 lung, 105%; in the assay on NCI-H322M lung, 119%; with HOP-62 NSCLC, 105% and 108%; in the assay on NCI-H460 lung, 112% and 108%; in the assay on HOP-92 NSCLC, 101% and 108%. In addition, the growth in the assay with NCI-H522 lung was 94.5% and 94.3%; with A549/ATCC NSCLC it was 112% and 110%; in the assay on 786-0 renal, 97.2% and 94.9%; in the assay on COLO 205 colon it was 106% and 105%; in the assay on DU-145 prostate, 116% and 97.1%; in the assay on K-562 leukemia, 104% and 92.8%. Besides, the growth is 98.8% with MALME-3M melanoma; 113% and 111% in the assay on MDA-MB-231 breast; 108% and 109% in the assay on RXF 393 renal; 113% and 102% in the assay with SF-268 CNS; 121% and 115% with SF-295 CNS; 93.4% and 105% in the assay on SF-539 CNS. Further, the growth with UACC-257 melanoma was 108% and 110%; in the assay on M14 melanoma, 111% and 108%.

These data come from PubChem BioAssay (NCI).
